Screens from PubChem BioAssay.
This excerpt belongs to a sample that is enriched for hits.
Shiga inhibitor = A qHTS for Small Molecule Inhibitors of Shiga Toxin; inhibition, % at 38.7 µM; Vero cells, Shiga toxin protein synthesis inhibition reporter; AID 2315, 2010; actives 9.2% (n = 290,000); in the data active = inhibition mostly above about 28%, no sharp cut-off; inactive = mostly below about 43%
LASV entry inh = qHTS for Inhibitors of binding or entry into cells for Lassa Virus | Lassa virus pseudotype entry inhibition, cell reporter | Potency, µM (top dose mostly 37.9 µM), hits mostly inhibitors | actives 1.2% (n = 300,000) | AID 540256, 2011; calls by dose curve; tested in HEK293 cells; note: nearly all actives have a fitted effect of over 50% in size
VACV mCherry inh = qHTS for Stage-Specific Inhibitors of Vaccinia Orthopoxvirus: mCherry Reporter Primary qHTS; actives 0.63% (n = 310,000); Vaccinia virus mCherry reporter infection, fluorescence; Potency, µM (highest dose often 36.5 µM), actives largely listed as inhibitors; calls by dose curve; tested in A549 cells; note: nearly all actives have a fitted effect of over 35% in size
MARV entry inh = qHTS for inhibitors of binding or entry into cells for Marburg Virus | Marburg virus pseudotyped entry inhibition, cell reporter | Potency, µM (titrated, usually from 37.8 µM), actives largely listed as inhibitors | actives 1.8% (n = 300,000); calls by dose curve; tested in HEK293 cells
Vaccinia Venus = qHTS for Stage-Specific Inhibitors of Vaccinia Orthopoxvirus: Venus Reporter Primary qHTS | Vaccinia virus Venus reporter expression, fluorescence | Potency, µM (series often up to 36.5 µM), usual class: inhibitors | actives 0.46% (n = 330,000) | AID 720580, 2013; calls by dose curve; tested in A549 cells; note: nearly all actives have a fitted effect of over 30% in size
Cycloheximide cs = Cycloheximide Counterscreen for Small Molecule Inhibitors of Shiga Toxin | actives 12% (n = 300,000) | cell reporter, cycloheximide protein synthesis inhibition counterscreen | max response, %; in the data active = max response mostly above about 13%, no sharp cut-off; inactive = mostly below about 14%; note: read at 38.3 µM for the half of the compounds with a filed dose
Numbers stand for hits.

`COc1cc2nc(N3CCCC(O)C3)c(CNCc3ccccc3F)cc2c(OC)c1OC` (centres undefined) gave VACV mCherry inh inactive and Vaccinia Venus inactive.
CCc1ccc(CNC(=O)CN(c2ccc(C)cc2)S(=O)(=O)N(C)C)cc1 was read as LASV entry inh inconclusive, VACV mCherry inh inactive, MARV entry inh inactive and Vaccinia Venus inactive.
Screening CCN(CC)c1ccc(/C=C/[N+](=O)[O-])cc1 returned Shiga inhibitor inactive, LASV entry inh inconclusive, VACV mCherry inh inactive, MARV entry inh inconclusive, Vaccinia Venus inactive and Cycloheximide cs 12.
Screening Cc1ccc(NCC(=O)Nc2ccc(F)c(Cl)c2)cc1S(=O)(=O)N1CCOCC1 returned VACV mCherry inh inactive and Vaccinia Venus inconclusive.
`Nc1ccc(-c2cc(NC=O)c3ncc(-c4cccc(C(F)(F)F)c4)n3c2)cn1` gave VACV mCherry inh inconclusive and Vaccinia Venus 11.2µM.
`CC1(C)N=C(N)N=C(N)N1c1ccc(CCCCc2ccccc2)cc1` gave VACV mCherry inh 3.2µM and Vaccinia Venus inconclusive.
C[C@@H]1CN([C@H](C)CO)C(=O)CCCn2cc(nn2)CO[C@H]1CN(C)C(=O)c1cc(-c2ccccc2)on1 was read as VACV mCherry inh inactive and Vaccinia Venus inactive.
For N/C(=N\OC(=O)c1cccnc1)c1ccc(Cl)cc1Cl the results were Shiga inhibitor 44, LASV entry inh inactive, VACV mCherry inh inactive, MARV entry inh inconclusive, Vaccinia Venus inactive and Cycloheximide cs 22.
CCNS(=O)(=O)c1ccc(NC(=O)Nc2ccccc2OC)cc1 was read as Shiga inhibitor inactive, LASV entry inh inactive, VACV mCherry inh inactive, MARV entry inh inactive, Vaccinia Venus inactive and Cycloheximide cs 9.5.
Screening Cc1ccc2nc(N3CCC(C(=O)N4CCC5(CC4)OCCO5)CC3)sc2c1 returned Shiga inhibitor 79, LASV entry inh inactive, MARV entry inh 7.9µM, Vaccinia Venus inactive and Cycloheximide cs 40.
CCOc1ccc(NS(=O)(=O)c2ccc(C(=O)NNC(=O)c3ccccc3O)cc2)cc1 was read as LASV entry inh inconclusive, VACV mCherry inh 7.1µM, MARV entry inh inconclusive and Vaccinia Venus inconclusive.
For N#C/C(=C/c1ccc(N2CCCCCC2)o1)c1cccc(F)c1 the results were Shiga inhibitor inactive, LASV entry inh inactive, MARV entry inh inconclusive and Cycloheximide cs inactive.
Screening CC1CCCN(CCCOc2ccc(Br)cc2Cl)C1 (centres undefined) returned Shiga inhibitor 41, LASV entry inh inconclusive, VACV mCherry inh inactive, MARV entry inh inconclusive, Vaccinia Venus inactive and Cycloheximide cs 22.
`CN(C)c1ccc(/C=C/c2ccc3ccccc3n2)cc1` gave Shiga inhibitor inactive, VACV mCherry inh inactive, Vaccinia Venus inactive and Cycloheximide cs inactive.
For NC(=S)N=Nc1c(O)n(Cc2ccccc2)c2ccccc12 the results were Shiga inhibitor inactive, LASV entry inh inactive, VACV mCherry inh inconclusive, MARV entry inh inactive, Vaccinia Venus 0.316µM and Cycloheximide cs inactive.
For O=C(NN=C1C[C@@H](O)[C@H](O)[C@H]2[C@@H]3C(=O)N(C4CCCCC4)C(=O)[C@@H]3CC[C@@H]12)OCc1ccccc1 the results were MARV entry inh inactive.
Screening Cc1nc(N2CCCCC2)sc1C(=O)c1ccc(Cl)c([N+](=O)[O-])c1 returned Shiga inhibitor inactive and Cycloheximide cs inactive.
CCOC(=O)N=Nc1c(O)n(Cc2ccccc2)c2ccccc12 was read as Shiga inhibitor 46.1 and Cycloheximide cs 28.9.
For Cn1c(SCC(=O)Nc2ccc(Cl)cc2F)nnc1-c1ccco1 the results were Shiga inhibitor inactive, LASV entry inh inactive, VACV mCherry inh inactive, MARV entry inh inconclusive, Vaccinia Venus inactive and Cycloheximide cs inactive.
CN(C)S(=O)(=O)N(CC(=O)Nc1ccc(Br)cc1F)c1ccccc1 was read as LASV entry inh inactive, VACV mCherry inh inactive, MARV entry inh inconclusive and Vaccinia Venus inactive.
Screening COC(=O)c1ccccc1NC(=O)c1ccc2nc(Cc3ccccc3)oc2c1 returned LASV entry inh inactive, VACV mCherry inh inactive and Vaccinia Venus inactive.
For CCOC(=O)c1c(C)[nH]c(C2=NNC(=Nc3ccccc3OC)SC2)c1C the results were Shiga inhibitor 41.7, LASV entry inh inconclusive, VACV mCherry inh inactive, MARV entry inh inconclusive, Vaccinia Venus inconclusive and Cycloheximide cs 49.4.
`COc1ccc(OC)c(NC(=O)CC2Oc3ccccc3NC2=O)c1` (centres undefined) gave Shiga inhibitor inactive and Cycloheximide cs 14.2.
Screening C=CCNC(=S)Nc1ccc(N(C)C)cc1 returned Shiga inhibitor inactive, LASV entry inh inactive, VACV mCherry inh inconclusive, MARV entry inh inconclusive, Vaccinia Venus inactive and Cycloheximide cs 29.
For CCc1cc(CN2CCOCC2)c(NC(=O)c2ccccc2)s1 the results were Shiga inhibitor 78.9, LASV entry inh inactive, VACV mCherry inh inactive, MARV entry inh inactive, Vaccinia Venus inactive and Cycloheximide cs 26.5.
CCOC(=O)c1c(NC(=O)CN2CCCc3ccccc32)sc(C)c1C was read as Shiga inhibitor inactive, LASV entry inh inactive, VACV mCherry inh inactive, MARV entry inh inconclusive, Vaccinia Venus inactive and Cycloheximide cs 34.
`CNC(=O)Nc1ccc2nc(C)sc2c1` gave Shiga inhibitor inactive, LASV entry inh inactive, MARV entry inh inactive and Cycloheximide cs 16.5.
`O=C(NC1CCCC1)C(c1ccncc1)N(C(=O)c1ccco1)c1ccc(F)c(Cl)c1` (centres undefined) gave Shiga inhibitor inactive, LASV entry inh inactive, VACV mCherry inh inactive, MARV entry inh inactive, Vaccinia Venus inactive and Cycloheximide cs inactive.
Cc1ccc(-n2cc(CNCCc3ncc(C)[nH]3)c(-c3ccc(F)cc3)n2)cc1 was read as Shiga inhibitor inactive, LASV entry inh inconclusive, VACV mCherry inh inconclusive, MARV entry inh inconclusive, Vaccinia Venus inconclusive and Cycloheximide cs 14.0.
For COc1ccc(N=c2cc(-c3ccc(OC)cc3)oc3ccccc23)cc1 the results were Shiga inhibitor inactive, LASV entry inh inconclusive, VACV mCherry inh inactive, MARV entry inh inactive, Vaccinia Venus inactive and Cycloheximide cs inactive.
O=C(CCC1CCCN(C(=O)C2(c3ccccc3)CC2)C1)N1CCN(c2ccccn2)CC1 (centres undefined) was read as Shiga inhibitor inactive, LASV entry inh inconclusive, VACV mCherry inh inactive, MARV entry inh inconclusive, Vaccinia Venus inactive and Cycloheximide cs 20.
`COC(=O)c1[nH]c(C)c(/C(O)=C2\C(=O)C(=O)N(CCN3CCOCC3)C2c2ccc(C)o2)c1C` (centres undefined) gave Shiga inhibitor inactive, LASV entry inh inconclusive, VACV mCherry inh inactive, MARV entry inh inactive, Vaccinia Venus inactive and Cycloheximide cs inactive.
`CCC(=O)c1ccc(OC(=O)N(C)c2ccccc2)cc1` gave Shiga inhibitor inactive, LASV entry inh inactive, VACV mCherry inh inactive, MARV entry inh inactive, Vaccinia Venus inactive and Cycloheximide cs 26.
